Measured values published in PubChem BioAssay AID449762 (Southern Research Specialized Biocontainment Screening …, 2010).
Screen size: about 330,000 compounds; about 1,900 (0.58%) were called active. Not shown: some 4% with an inconclusive outcome. Not all results are given here. Entries with a potency or affinity are not part of this list. Unmarked numbers belong to inactive results. Rule as the data show it: inconclusive = inhibition above about 70% without an active follow-up result; inactive = below that.

experiment: M. tuberculosis growth inhibition, HTS (AID 449762);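 also: bacterial growth assessed after seven days of incubation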; conditions: M. tuberculosis H37Rv growth inhibition, 7H9 media; at 25 µM; stronger effect = higher value

Q: For `COc1ccc(-c2nn(-c3ccccc3)cc2CNC(=O)c2cccc([N+](=O)[O-])c2)cc1`, which inhibition is on record?
A: 8.99%

Q: For `c1cncc(-c2ccc3ncnc(NCc4cccs4)c3c2)c1`, which inhibition is on record?
A: 0.82%

Q: With `CCOC(=O)N1CCN(CCC(=O)Nc2ccc(OC(F)(F)F)cc2)CC1` as the compound, how does the inhibition read?
A: 18.8%

Q: Which inhibition does the source give for `Cc1ccc(CNC(=O)NC2CCCCC2)cc1` here?
A: -3.64%

Q: With `Cc1cc2cc(CNC(=S)NC3CCCCC3)ccc2[nH]1` as the compound, how does the inhibition read?
A: 4.14%

Q: For `Cc1ccc(N2C(=O)N(CC(=O)Nc3ccc(C)cc3Cl)C(=O)C2C)cc1` (configuration not stated), which inhibition is on record?
A: -3.9%

Q: Which inhibition does the source give for `Cc1ccc2c(C)ccc(O)c2n1` here?
A: -1.61%

Q: With `Cc1ccc2cccc(N)c2n1` as the compound, how does the inhibition read?
A: 1.54%

Q: For `COc1ccc(CC(=O)N2CCC3(CC2)NCCc2[nH]cnc23)cc1`, which inhibition is on record?
A: 2.98%

Q: For `O=C(c1ccoc1)N1CCCC(N2CCN(c3ccc(F)cc3)CC2)C1` (configuration not stated), which inhibition is on record?
A: -11.5%

Q: For `COc1ccccc1N1CCN(C2CCCN(C(=O)c3cccc(-c4ccco4)c3)C2)CC1` (configuration not stated), which inhibition is on record?
A: 2.87%

Q: Which inhibition does the source give for `CCOc1ccc(C2OC(=O)Cc3cc(OC)c(OC)cc32)cc1` (configuration not stated) here?
A: -2.13%

Q: Which inhibition does the source give for `Cc1cccc(N2CCN(S(=O)(=O)c3cn(C)cn3)CC2)c1C` here?
A: -3.87%

Q: For `Nc1cc(Cl)ccc1Oc1ccccc1`, which inhibition is on record?
A: -2.47%

Q: For `Nc1cc(Cl)ccc1Oc1ccc(Cl)cc1`, which inhibition is on record?
A: 4.14%

Q: Which inhibition does the source give for `CN(CC(=O)Nc1ccc(F)c(F)c1F)c1ncnc2sccc12` here?
A: 1.29%

Q: With `O=C(CNC(=O)c1cnccn1)Nc1ccc(F)c(F)c1F` as the compound, how does the inhibition read?
A: -5.9%

Q: For `COCCN(C(=O)/C=C/c1ccccc1)c1c(N)n(Cc2ccccc2)c(=O)[nH]c1=O`, which inhibition is on record?
A: -1.36%

Q: With `O=C(O)c1ccc(N/N=C/C2=C(N3CCOCC3)C(=C\c3ccccc3)/CC2)cc1` as the compound, how does the inhibition read?
A: 0.66%

Q: Which inhibition does the source give for `O=CC1=C(N2CCOCC2)/C(=C\c2ccccc2)CC1` here?
A: -3.36%

Q: With `O=C(NNC1CC(=O)N(c2ccc(Br)cc2)C1=O)c1cccnc1` (configuration not stated) as the compound, how does the inhibition read?
A: 1.55%

Q: With `O=C(Cc1ccccc1)NNC1CC(=O)N(c2ccc(Br)cc2)C1=O` (configuration not stated) as the compound, how does the inhibition read?
A: 0.86%

Q: For `Cc1nn(C(C)C(=O)NCCCN(Cc2ccccc2)C(C)C)c(=O)c2c1sc1ccccc12` (configuration not stated), which inhibition is on record?
A: -3.36%

Q: With `C=CCC1c2cccc(C(=O)O)c2C(=O)N1c1cccc(C)c1` (configuration not stated) as the compound, how does the inhibition read?
A: 0.68%

Q: With `Cc1cccc(Nc2nc(-c3ccc(O)cc3O)cs2)n1` as the compound, how does the inhibition read?
A: 6.03%

Q: For `CCOC(=O)C1CCN(c2ncnc3c2cnn3-c2ccc(Cl)cc2)CC1`, which inhibition is on record?
A: 5.45%

Q: With `COc1ccc(-n2ncc3c(N4CCC(C(N)=O)CC4)ncnc32)cc1` as the compound, how does the inhibition read?
A: 2.74%
